{"source": "PubChem BioAssay", "note": "Activity calls are given as the source filed them. No rule for the calls is given here.", "data": [{"biological_target": "Protein kinase 7 (PK7), Plasmodium falciparum 3D7 (PF3D7_0213400) (UniProt Q7YTF7)", "sequence (Q7YTF7 1-343)": "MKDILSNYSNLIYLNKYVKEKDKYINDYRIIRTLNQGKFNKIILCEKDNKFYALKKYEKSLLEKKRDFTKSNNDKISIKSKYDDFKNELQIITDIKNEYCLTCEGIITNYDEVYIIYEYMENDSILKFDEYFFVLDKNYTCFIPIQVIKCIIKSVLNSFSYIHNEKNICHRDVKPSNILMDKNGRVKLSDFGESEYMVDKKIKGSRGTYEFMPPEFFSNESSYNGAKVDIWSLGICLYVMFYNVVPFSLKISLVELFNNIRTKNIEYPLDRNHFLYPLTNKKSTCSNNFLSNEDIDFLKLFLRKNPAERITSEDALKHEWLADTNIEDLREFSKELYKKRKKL", "experiment": "inhibition of Plasmodium PK7 catalytic activity – biochemical, TCAMS antimalarial set, Kinase-Glo luminescence (AID 1159587)", "conditions": "recombinant PfPK7, Kinase-Glo ATP depletion luminescence", "values": [{"smiles": "C1=C(c2c[nH]c3ccccc23)CCN(Cc2ccccc2)C1", "outcome": "inactive"}, {"smiles": "CC[C@H]1CN2CC[C@H]1C[C@H]2[C@H](O)c1cc(-c2ccc(F)cc2)nc2ccc(OC)cc12", "outcome": "inactive"}, {"smiles": "Cc1[nH]c2ccccc2c1C1=CCN(CCN2CCCc3c(Br)cccc3C2=O)CC1", "outcome": "inactive"}, {"smiles": "CN1CCC(N(C)c2nccc(N3CCN(Cc4cncn4Cc4ccccc4)CC3)n2)CC1", "outcome": "inactive"}, {"smiles": "CCCCCCCc1cc(O)c2c3c(c(=O)oc2c1)CN(C)CC3", "outcome": "inactive"}, {"smiles": "O=C(/C=C/c1cccs1)NC1CCC(CN2CCC(c3c[nH]c4ccccc34)CC2)CC1", "note": "(stereo not given)", "outcome": "inactive"}, {"smiles": "CN(C)CCCn1cc(C(=O)OC2C[C@H]3CC[C@@H](C2)N3C)c2cc(-c3ccccc3)ccc21", "note": "(stereo not given in full)", "outcome": "inactive"}, {"smiles": "O=C(c1cc(C(F)(F)F)cc(C(F)(F)F)c1)N1CC[C@H](CCN2CCC3(CC2)C(=O)NCN3c2ccccc2)C[C@H]1Cc1ccc(Cl)c(Cl)c1", "outcome": "inactive"}, {"smiles": "Cc1cc(O)cc2c(C3CCN(CC4CCC(NC(=O)/C=C/c5ccccc5Cl)CC4)CC3)c[nH]c12", "note": "(stereo not given)", "outcome": "inactive"}, {"smiles": "CC[C@H]1CN2CC[C@H]1C[C@H]2[C@H](O)c1ccnc2ccc(C#N)cc12", "outcome": "inactive"}]}]}
